Ten molecules from article PMC5540273 (PLoS ONE, 2017) can be followed below.

SMILES strings stand for the structures.

Holding throughout (details): concentration: 1 μM, replicates: in singlicate; n = 1
Assay [1] has as its system STK16.
Assay [2] relates to STK33.
In assay [3] the test system is STK35.
The test system of assay [4] is STK36.
Assay [5] relates to STK39.
In assay [6] the test system is SYK.
In assay [7] the test system is SgK110.
In assay [8] the test system is T1, TAK1.
T1 construct: gene MAP3K7

In assay [9] the test system is TAOK1.
In assay [10] the test system is TAOK2.
Assay [11] has as its system TAOK3.
Assay [12] relates to TBK1.
The test system of assay [13] is TEC.
Assay [14] deals with TESK1.
The test system of assay [15] is TGFBR1.
In assay [16] the test system is TGFBR2.
Assay [17] concerns TIE1.
For assay [18], the system named is T2, TIE2.
T2 construct: gene TEK

Assay [19] concerns TLK1.
The subject of assay [20] is TLK2.
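Further: KINOMEscan kinase panel screen.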

With `Cc1ccccc1-n1cnc2c(N)ncnc21` [SKF-97510], the “%Inh” value in assay [1] was found to be 21%; in assay [2] it was 0%; in [3], 0%; in [4] it was 27%; in [5], 0%; in assay [6], 100%. Moreover, the “%Inh” value amounted to 0% in assay [7]; 0% in assay [8]; 0% in [9]; 0% in assay [10]; 0% in [11]; 7% in [12]. The “%Inh” value in [13] stood at 9%; in [14], 3%; in assay [15], 0%; in assay [16], 0%; in [17], 0%; in [18] it was 0%. Moreover, the results for the “%Inh” value in [19] and in [20] were 81% and 7%, respectively.

As for `O=C(Nc1n[nH]c2nc(-c3nccs3)c(Br)cc12)C1CCCC1` [SB-742609], the “%Inh” value in assay [1] worked out at 0%; in assay [2], 0%; in assay [3], 0%; in assay [4] it was 0%; in assay [5], 21%; in assay [6], 20%. Moreover, the “%Inh” value in [7], in [8], in [9], in [10], in assay [11] and in assay [12] was 0% throughout. Moreover, the “%Inh” value was 0% in assay [13]; 43% in [14]; 31% in assay [15]; 0% in assay [16]; 14% in assay [17]; 0% in [18]. Moreover, the “%Inh” value in [19] and in assay [20] was 0% throughout.

In the case of `CCCc1ccc(S(=O)(=O)NC2CCN(c3ccnc(Nc4ccc(F)cc4)n3)C2)cc1` (centres unmarked) [GSK1379715], the “%Inh” value stood at 6% in assay [1]; 0% in [2]; 0% in [3]; 0% in assay [4]; 13% in [5]; 0% in [6]. In addition, the “%Inh” value amounted to 34% in [7]; 0% in [8]; 0% in assay [9]; 0% in assay [10]; 0% in [11]; 0% in [12]. For the same molecule, the “%Inh” value in assay [13] is given as 0%; in assay [14] it was 74%; in assay [15], 0%; in assay [16] it was 0%; in [17], 0%; in [18], 0%. Moreover, the “%Inh” value in [19] and in assay [20] was 0% in each case.

With `Cn1ccc2ncnc(Oc3ccc(Nc4nc5ccccc5[nH]4)cc3)c21`, the “%Inh” value in [1] was determined as 15%; in assay [2], 0%; in [3] it was 19%; in assay [4], 0%; in assay [5], 0%; in assay [6], 0%. In addition, the “%Inh” value in assay [7], in [8], in assay [9], in [10], in [11] and in assay [12] was 0% each time. Besides, the “%Inh” value in assay [13] is 0%; in [14], 0%; in [15] it was 0%; in assay [16], 0%; in [17] it was 5%; in [18] it was 0%. The “%Inh” value in assay [19] and in [20] was 0% each time.

Take `CCn1c(-c2ccccn2)nc2cnccc21` [SB-736398]: the “%Inh” value is recorded as 0% in assay [1]; 0% in [2]; 1% in [3]; 0% in assay [4]; 31% in [5]; 0% in assay [6]. Also, the “%Inh” value is on record as 15% in assay [7]; 0% in [8]; 0% in assay [9]; 33% in assay [10]; 0% in assay [11]; 0% in assay [12]. Also, the “%Inh” value in assay [13] is given as 0%; in assay [14], 0%; in assay [15], 21%; in assay [16], 10%; in [17], 0%; in [18], 0%. Besides, the “%Inh” value in assay [19] and in [20] was 0% throughout.

Regarding `Fc1cc(Cl)ccc1Nc1ccnc2cc(-c3ccc(CN4CCCCC4)o3)ccc12` [GW560116], the “%Inh” value in assay [1] is reported as 1%; in assay [2] it was 0%; in assay [3], 0%; in assay [4], 0%; in [5], 0%; in [6] it was 0%. The “%Inh” value is recorded as 0% in assay [7]; 0% in assay [8]; 0% in assay [9]; 0% in assay [10]; 0% in assay [11]; 14% in assay [12]. In addition, the “%Inh” value in assay [13] came to 5%; in [14], 19%; in assay [15], 0%; in assay [16] it was 0%; in [17] it was 0%; in assay [18], 0%. Besides, the “%Inh” value in [19] and in assay [20] was 0% throughout.

As for `Cc1cc(-c2ccc3c(c2)CC[C@@H](N[C@@H](C)c2ccccc2)C3)cnc1N.Cl` [GW412617], the “%Inh” value in [1] came out at 22%; in [2] it was 7%; in assay [3], 10%; in assay [4], 0%; in assay [5] it was 1%; in assay [6], 35%. Further, the “%Inh” value in [7] turned out to be 0%; in assay [8], 42%; in assay [9], 14%; in [10], 0%; in assay [11] it was 14%; in [12] it was 11%. For the same molecule, the “%Inh” value came out at 1% in assay [13]; 11% in assay [14]; 0% in assay [15]; 20% in assay [16]; 35% in [17]; 0% in assay [18]. Moreover, the “%Inh” value in assay [19] came to 4%; in assay [20], 0%.

As for `Cc1ccc(C(=O)Nc2ccc(Nc3ccnc4cc(-c5ccccn5)ccc34)cc2O)cc1.Cl` [GW440146], the “%Inh” value in assay [1] is given as 22%; in assay [2], 0%; in assay [3], 0%; in assay [4], 0%; in [5], 0%; in [6] it was 21%. For the same molecule, the “%Inh” value in assay [7], in assay [8], in assay [9], in [10], in [11] and in assay [12] was 0% each time. Further, the “%Inh” value in assay [13] came to 13%; in assay [14], 13%; in assay [15], 3%; in [16], 26%; in assay [17], 19%; in [18], 0%. Also, the “%Inh” value in [19] and in assay [20] was 0% each time.

On to `CS(=O)(=O)c1ccc(-c2nc3n(c2-c2ccncc2)CCC3)cc1` [SKF-105942], for which the “%Inh” value in assay [1] is 96.8%; in assay [2] it was 0%; in [3] it was 0%; in assay [4], 0%; in assay [5] it was 0%; in assay [6], 11%. For the same molecule, the “%Inh” value was found to be 0% in assay [7]; 0% in assay [8]; 0% in assay [9]; 0% in [10]; 0% in assay [11]; 27% in assay [12]. For the same molecule, the “%Inh” value worked out at 7% in assay [13]; 1% in [14]; 15% in assay [15]; 0% in assay [16]; 8% in assay [17]; 0% in assay [18]. The “%Inh” value in assay [19] and in assay [20] was 0% in each case.

Take `O=c1cc(N2CCOCC2)nc2n(Cc3cccc(Cl)c3Cl)ccn12` [GSK2286295]: the “%Inh” value was found to be 5% in [1]; 0% in assay [2]; 0% in assay [3]; 43% in assay [4]; 0% in assay [5]; 32% in assay [6]. Moreover, the “%Inh” value in assay [7] came out at 0%; in assay [8], 5%; in assay [9], 0%; in assay [10], 0%; in assay [11], 0%; in assay [12], 19%. For the same molecule, the “%Inh” value in assay [13] is listed as 0%; in assay [14] it was 1%; in assay [15] it was 0%; in assay [16], 0%; in assay [17] it was 0%; in assay [18], 0%. Moreover, the “%Inh” value in [19] and in assay [20] was 0% in each case.
